Compounds with a hit are over-represented: about 3.5% of the library has one in this group of screens.
FBW7 activator – human FBW7 E3 ligase activation, primary screen; Q969H0; AlphaScreen FBW7–phospho-cyclin E peptide binding, activator screen; normalized activity (activation), % at 26.1 µM; 650,000 tested, 0.13% active; in the data active = normalized activity above about 1.9%;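 note: purified mutant Fbw7 with reduced substrate affinity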
Target sequence (Q969H0 whole entry, looked up): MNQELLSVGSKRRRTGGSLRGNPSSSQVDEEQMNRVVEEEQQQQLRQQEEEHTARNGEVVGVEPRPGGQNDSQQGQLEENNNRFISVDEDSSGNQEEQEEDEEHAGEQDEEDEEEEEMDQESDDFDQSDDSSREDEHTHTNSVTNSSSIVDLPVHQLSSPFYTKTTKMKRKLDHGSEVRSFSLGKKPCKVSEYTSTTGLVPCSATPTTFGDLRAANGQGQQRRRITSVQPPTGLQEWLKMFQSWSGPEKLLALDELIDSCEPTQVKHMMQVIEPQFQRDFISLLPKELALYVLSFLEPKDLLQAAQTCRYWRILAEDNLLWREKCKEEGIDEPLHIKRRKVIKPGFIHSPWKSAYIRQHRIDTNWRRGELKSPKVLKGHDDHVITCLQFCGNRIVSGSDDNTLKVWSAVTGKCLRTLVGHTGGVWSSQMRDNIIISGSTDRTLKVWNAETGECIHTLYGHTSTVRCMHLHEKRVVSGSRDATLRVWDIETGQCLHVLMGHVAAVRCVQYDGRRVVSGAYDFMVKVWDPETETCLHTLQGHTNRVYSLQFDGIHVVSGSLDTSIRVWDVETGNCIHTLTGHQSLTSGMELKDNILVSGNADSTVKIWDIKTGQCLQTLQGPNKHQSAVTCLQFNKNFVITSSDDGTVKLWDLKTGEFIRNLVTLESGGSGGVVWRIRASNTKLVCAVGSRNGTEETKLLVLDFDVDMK
MITF inh – inhibitors of human MITF; AlphaScreen MITF homodimerization, bead proximity signal; inhibition, % at 2.6 µM; 650,000 tested, 0.91% active; AID 1259374; O75030; in the data active = inhibition above about 50%;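 note: 0% = vehicle wells with protein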
TEAD-YAP block – TEAD-YAP interaction inhibition; HEK-TIYL cells, TEAD-Gal4/YAP UAS-luciferase luminescence; AID 1259422; inhibition, % at 9.12 µM; 640,000 tested, 1.4% active; in the data active = inhibition above about 32%;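 note: 0% = median of test compound wells and 100% = reference inhibitor wells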
GPR151 activ – activates the human receptor GPR151 | Q8TDV0 | PathHunter beta-arrestin GPR151 cells, luminescence | activation, % at 11.2 µM | 650,000 tested, 1% active; in the data active = activation above about 4.9%;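 note: 0% = median of compound wells and 100% = cells with positive control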
The depositor's hits bear a star.

SMILES	FBW7 activator	MITF inh	TEAD-YAP block	GPR151 activ
Cc1nnc(CNC(=O)c2cnn(-c3ccccc3)c2C)o1	0	6	3	1
COc1ccc(OCCn2cc(/C=C(\C#N)C(=O)NC3CC3)c3ccccc32)cc1	0	-7	15	0
Nc1ccc(Nc2nc(-c3ccc(O)c(O)c3)cs2)cc1	0	98*	-5	1
CN1CCN(c2nccn3c(-c4ccc(Cl)cc4)cnc23)CC1	1	17	-5	0
Cc1ccc(-c2nnc3n2N=C(c2ccc(O)c(O)c2)CS3)cc1	0	13	59*	0
COCCNCCCCOc1ccc(C)cc1Br	0	17	-11	0
COc1ccc2nc3c(cc2c1)c(N)nn3C(=O)c1ccc(F)cc1	0	7	36*	1
CN(C)C(=O)c1ccc(S(=O)(=O)NCc2ccncc2)cc1	0	7	37*	0
COc1ccc(C(=O)NC(=S)Nc2cccc(S(=O)(=O)N3CCOCC3)c2)cc1	1	6	44*	-2
Cc1ccccc1-n1c(O)c(/C=C2\C=CC=N2)c(=O)[nH]c1=O	0	9	57*	-2
CSc1nnc(C(C)(C)C)c(=O)n1/N=C/c1ccccc1O	0	75*	6	0
Cc1cc(=O)oc2c1ccc1oc(C(=O)c3ccccc3)c(C)c12	0	11	49*	0
CCOc1cc(/C=C2/C(=N)N3OC(C)=CC3=NC2=O)ccc1OCc1ccc(F)cc1	0	-11	-2	1
COc1ccc2c(c1)CC(c1nc3ccc(-c4cn[nH]c4C)cc3c(=O)[nH]1)CO2 (configuration not stated)	0	4	32*	0
Cc1cccc(-c2nnc(NC(=O)c3ccccc3F)s2)c1	1.9*	14	-64	0
COCCNCCOCCOc1ccc(C(C)(C)C)cc1C	0	26	-5	-2
Cc1cccc(NC(=O)/C(C#N)=C\c2ccco2)c1	0	8	-62	1
Cc1cc(NNC(=O)c2ccccc2Cl)c2cccc(C)c2n1	0	-11	40*	0
c1ccc(-c2nc(NC3CCCCC3)cc(-c3cccnc3)n2)nc1	-1	19	69*	-1
CCCC(=O)Nc1c2c(nn1-c1cccc(C)c1C)CSC2	1	9	2	1
O=C(Nc1ccc(Oc2ccccc2)cc1)c1ccc(F)c([N+](=O)[O-])c1	0	11	57*	0
Cc1cc(C)c(S(=O)(=O)NCc2ccncc2)c(C)c1	0	-6	46*	0
Cc1ccc(OCCn2ccnc2)c(C)c1	0	0	6	-1
CNC(=O)c1cc(Cl)c(OC)c(OC)c1	0	6	6	0
CCOC(=O)c1ccc(N(Cc2ccccc2)S(C)(=O)=O)cc1	0	13	8	1
SMILES	FBW7 activator	MITF inh	TEAD-YAP block	GPR151 activ
O=c1c(-c2cnn(-c3ccccc3)c2)coc2c(O)c(O)ccc12	0	7	-77	0
COC(=O)Cc1nc(NCc2ccccc2OC)c2c(C)c(C)sc2n1	1	20	4	1
COc1ccc(C(=O)NC(=S)Nc2cccc(OC)c2)cc1	0	-16	-56	0
NC(=O)c1ccc(NS(=O)(=O)c2ccc(S(N)(=O)=O)cc2)cc1	0	4	0	2
CCCOc1ccc(C2=[N+]([O-])C3(CCCCC3=O)N(O)C2(C)C)cc1 (configuration not stated)	0	-2	55*	1
O=C(COC(=O)c1ccccc1O)c1ccc(Br)cc1	0	18	-22	-2
Clc1ccc(CNC2CCN(Cc3ccccc3)CC2)cc1	0	-11	7	1
COc1ccccc1C1(NC(=O)CCn2cccn2)CCCC1	0	15	5	2
COc1ccc(-c2nc3ncnc(NCc4cccc(C(F)(F)F)c4)c3[nH]2)cn1	0	13	54*	0
CC1(C)CC2CC(C)(CN2CC(O)COc2ccccc2)C1 (configuration not stated)	0	19	-10	-2
COc1ccc(CNC(=O)N2CCC(c3nnc(C4CC4)o3)CC2)cc1	1	6	1	-1
CN(C(=O)c1cc(COc2cccc3cnccc23)on1)C1CCCCC1	0	-9	43*	-1
CCOC(=O)c1c(NC(=O)C(C)Oc2ccc(F)cc2)sc2c1CCCC2 (configuration not stated)	0	-2	-2	-1
CC(C)Oc1cccc(C(=O)NCc2ccco2)c1	0	-9	3	-1
COc1ccc(CNS(=O)(=O)c2ccc3[nH]cc(C(=O)O)c(=O)c3c2)cc1	0	24	8	-1
CCOC(=O)C1CCN(C(=O)C2=C(C)C(=O)OC23CCCCC3)CC1	0	-4	4	1
Cc1cc2nc(-c3ccc(N)cc3)oc2cc1C	0	1	83*	-8
CCOC(=O)N/N=C/c1ccc(OC(F)F)cc1OC(F)F	0	-9	-7	1
COc1ccc(-c2nc3ccc(C)cc3[nH]2)cc1OC	0	-4	-66	-3
CS(=O)(=O)N(Cc1ccccc1Cl)c1ccc(C(=O)NCc2ccco2)cc1	0	3	-2	0
COc1cc(/C=N\Nc2ccc([N+](=O)[O-])cn2)c(Br)cc1O	20*	-3	8	2
NS(=O)(=O)c1ccc(Nc2nccc(-c3cccc(Nc4ccccc4)c3)n2)cc1	0	1	54*	3
Cc1nc2ncnn2c(NCCc2ccccc2)c1C	1	17	42*	-1
CCOC(=O)c1oc2c(O)c(O)ccc2c(=O)c1-c1nncn1-c1ccccc1	-1	82*	1	0
c1cc(-n2cnc3c(NCCN4CCOCC4)nc(N4CCC(N5CCOCC5)CC4)nc32)cs1	0	-2	43*	0
Cc1ccnc(NC(c2ccc(N(C)C)cc2)c2ccc3cccnc3c2O)c1 (configuration not stated)	0	60*	-56	2
CC(=O)c1ccc(N2CN=c3s/c(=C4\C(=O)Nc5ccc(C)cc54)c(=O)n3C2)cc1	0	11	5	-2
C=CCN1/C(=C/c2cc[n+](C)cc2)Sc2ccccc21	0	14	87*	1
CC(C)CCOC(=O)C[N+](C)(C)CCOC1CC2CCC1(C)C2(C)C (configuration not stated)	0	-13	37*	0

Bioassay records as filed in PubChem BioAssay.
